According to the supplement of paper PMC6089552:
Out of some 3,200 compounds screened, about 300 (9.4%) showed activity. Only a selection was taken, and actives are over-represented in it overall. Values without a mark were called inactive.

Tested on: A673/TR/shEF
Assay: cell viability (LOESS-normalised, relative to median of negative controls) (log2 ratio); higher = more viable cells (less compound effect), active = hit call of the paper (over 3 MAD below the median)
Conditions: treatment time: 72 h
Method in brief: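 A673/TR/shEF Ewing sarcoma cells were plated at 1,500 per well in 384-well plates and cultured with or without doxycycline, added 24 h before compounds, to induce EWS-FLI1 shRNA knockdown. Library compounds at two or more concentrations, alongside DMSO controls, were applied for three days. Cell viability was measured by CellTiter-Glo luminescence on an Envision reader. Readings were LOESS-corrected per plate, divided by the median of negative controls and log2-transformed, and hits were wells lying at least three median absolute deviations from the median of all screened wells.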

[1] = 0.103 µM, library screen: screen3, EWS-FLI1 expression: high (no doxycycline)
[2] = 0.103 µM, library screen: screen3, EWS-FLI1 expression: low (doxycycline-induced shRNA knockdown)
[3] = 0.25 µM, library screen: screen1, EWS-FLI1 expression: high (no doxycycline)
[4] = 0.25 µM, library screen: screen1, EWS-FLI1 expression: low (doxycycline-induced shRNA knockdown)
[5] = 0.25 µM, library screen: screen2, EWS-FLI1 expression: high (no doxycycline)
[6] = 0.25 µM, library screen: screen2, EWS-FLI1 expression: low (doxycycline-induced shRNA knockdown)
[7] = 0.308 µM, library screen: screen3, EWS-FLI1 expression: high (no doxycycline)
[8] = 0.308 µM, library screen: screen3, EWS-FLI1 expression: low (doxycycline-induced shRNA knockdown)
[9] = 0.926 µM, library screen: screen3, EWS-FLI1 expression: high (no doxycycline)
[10] = 0.926 µM, library screen: screen3, EWS-FLI1 expression: low (doxycycline-induced shRNA knockdown)
[11] = 2.5 µM, library screen: screen1, EWS-FLI1 expression: high (no doxycycline)
[12] = 2.5 µM, library screen: screen1, EWS-FLI1 expression: low (doxycycline-induced shRNA knockdown)
[13] = 2.5 µM, library screen: screen2, EWS-FLI1 expression: high (no doxycycline)
[14] = 2.5 µM, library screen: screen2, EWS-FLI1 expression: low (doxycycline-induced shRNA knockdown)
[15] = 2.8 µM, library screen: screen3, EWS-FLI1 expression: high (no doxycycline)
[16] = 2.8 µM, library screen: screen3, EWS-FLI1 expression: low (doxycycline-induced shRNA knockdown)
[17] = 8.3 µM, library screen: screen3, EWS-FLI1 expression: high (no doxycycline)
[18] = 8.3 µM, library screen: screen3, EWS-FLI1 expression: low (doxycycline-induced shRNA knockdown)
[19] = 25 µM, library screen: screen3, EWS-FLI1 expression: high (no doxycycline)
[20] = 25 µM, library screen: screen3, EWS-FLI1 expression: low (doxycycline-induced shRNA knockdown)
[21] = 0.025 µM, library screen: screen2, EWS-FLI1 expression: high (no doxycycline)
[22] = 0.025 µM, library screen: screen2, EWS-FLI1 expression: low (doxycycline-induced shRNA knockdown)
[23] = 25 µM, library screen: screen2, EWS-FLI1 expression: high (no doxycycline)
[24] = 25 µM, library screen: screen2, EWS-FLI1 expression: low (doxycycline-induced shRNA knockdown)

## C[C@]12CC[C@@H]3c4ccc(O)cc4CC[C@H]3[C@@H]1CC[C@@H]2O
[1]
  cell viability (log2): 0.029
[2]
  cell viability (log2): -0.00908
[3]
  cell viability (log2): 0.122
[4]
  cell viability (log2): 0.00576
[5]
  cell viability (log2): 0.147
[6]
  cell viability (log2): 0.0497
[7]
  cell viability (log2): 0.101
[8]
  cell viability (log2): 0.0915
[9]
  cell viability (log2): 0.111
[10]
  cell viability (log2): 0.0539
[11]
  cell viability (log2): 0.0979
[12]
  cell viability (log2): 0.0174
[13]
  cell viability (log2): 0.0738
[14]
  cell viability (log2): 0.0113
[15]
  cell viability (log2): 0.127
[16]
  cell viability (log2): 0.0786
[17]
  cell viability (log2): 0.135
[18]
  cell viability (log2): 0.0545
[19]
  cell viability (log2): 0.166
[20]
  cell viability (log2): 0.0719

## COc1ccccc1CN1CCN(Cc2ccc(OC)c(OC)c2)CC1
[3]
  cell viability (log2): 0.0157
[4]
  cell viability (log2): 0.078
[11]
  cell viability (log2): 0.0565
[12]
  cell viability (log2): 0.0117

## CC(C)(C)c1ccccc1OCC(O)CN1CCCCC1 (centres undefined)
[3]
  cell viability (log2): 0.09
[4]
  cell viability (log2): 0.0909
[11]
  cell viability (log2): 0.176
[12]
  cell viability (log2): 0.0864

## CC(=O)Oc1ccc(-c2coc3cc(OC(C)=O)ccc3c2=O)cc1
[3]
  cell viability (log2): 0.152
[4]
  cell viability (log2): 0.0716
[11]
  cell viability (log2): 0.0709
[12]
  cell viability (log2): 0.0455

## CCOC(=O)C1(O)Oc2cc(OC)cc(OC)c2C(=O)C1c1ccccc1 (centres undefined)
[3]
  cell viability (log2): 0.122
[4]
  cell viability (log2): 0.103
[11]
  cell viability (log2): 0.112
[12]
  cell viability (log2): 0.086

## CCN(CC)CCCC(C)Nc1ccnc2cc(Cl)ccc12 (centres undefined)
[21]
  cell viability (log2): 0.158
[22]
  cell viability (log2): 0.0518
[3]
  cell viability (log2): 0.0569
[4]
  cell viability (log2): 0.0751
[5]
  cell viability (log2): 0.0978
[6]
  cell viability (log2): 0.0902
[11]
  cell viability (log2): 0.0579
[12]
  cell viability (log2): 0.079
[13]
  cell viability (log2): 0.0873
[14]
  cell viability (log2): 0.0425
[23]
  cell viability (log2): 0.0565
[24]
  cell viability (log2): 0.0987

## CCN(CC)CCCC(C)Nc1c2ccc(Cl)cc2nc2ccc(OC)cc12 (centres undefined)
[21]
  cell viability (log2): 0.148
[22]
  cell viability (log2): 0.0788
[3]
  cell viability (log2): 0.215
[4]
  cell viability (log2): 0.197
[5]
  cell viability (log2): 0.0911
[6]
  cell viability (log2): 0.0849
[11]
  cell viability (log2): 0.176
[12]
  cell viability (log2): 0.252
[13]
  cell viability (log2): 0.0338
[14]
  cell viability (log2): 0.0518
[23]
  cell viability (log2): -4.23 (active)
[24]
  cell viability (log2): -2.71 (active)

## CCN(CCO)CCCC(C)Nc1ccnc2cc(Cl)ccc12 (centres undefined)
[3]
  cell viability (log2): 0.00358
[4]
  cell viability (log2): 0.138
[11]
  cell viability (log2): 0.146
[12]
  cell viability (log2): 0.0473

## CC1(C)C(=O)CC[C@@]2(C)C1C[C@@H](O)[C@@]1(C)C3=CC(=O)O[C@@H](c4ccoc4)[C@]3(C)CCC21 (some centres undefined)
[3]
  cell viability (log2): 0.0874
[4]
  cell viability (log2): 0.0583
[11]
  cell viability (log2): 0.0284
[12]
  cell viability (log2): 0.0454

## COc1cc2c(cc1O)C(Cc1ccc(O)cc1)N(C)CC2 (centres undefined)
[3]
  cell viability (log2): 0.127
[4]
  cell viability (log2): 0.111
[11]
  cell viability (log2): 0.067
[12]
  cell viability (log2): 0.114

## O=C(O[C@@H]1Cc2c(O)cc(O)cc2O[C@@H]1c1cc(O)c(O)c(O)c1-c1c([C@H]2Oc3cc(O)cc(O)c3C[C@H]2O)cc(O)c(O)c1O)c1cc(O)c(O)c(O)c1
[3]
  cell viability (log2): 0.0332
[4]
  cell viability (log2): 0.0641
[11]
  cell viability (log2): 0.0977
[12]
  cell viability (log2): -0.0327

## COc1ncc(-c2ccc3nccc(-c4ccnnc4)c3c2)cc1NS(=O)(=O)c1ccc(F)cc1F
[1]
  cell viability (log2): -0.686 (active)
[2]
  cell viability (log2): -0.505 (active)
[7]
  cell viability (log2): -1.07 (active)
[8]
  cell viability (log2): -0.722 (active)
[9]
  cell viability (log2): -1.88 (active)
[10]
  cell viability (log2): -1.31 (active)
[15]
  cell viability (log2): -2.85 (active)
[16]
  cell viability (log2): -2.24 (active)
[17]
  cell viability (log2): -3.29 (active)
[18]
  cell viability (log2): -2.78 (active)
[19]
  cell viability (log2): -3.83 (active)
[20]
  cell viability (log2): -3.59 (active)

## CC(=O)Nc1ccc2c(c1)C1C=CCC1C(c1ccc(Cl)cc1Cl)N2 (centres undefined)
[3]
  cell viability (log2): 0.141
[4]
  cell viability (log2): 0.199
[11]
  cell viability (log2): 0.113
[12]
  cell viability (log2): 0.349

## CCOC(=O)c1c(C)cc(O)c(C)c1O
[3]
  cell viability (log2): 0.117
[4]
  cell viability (log2): 0.0649
[11]
  cell viability (log2): 0.0865
[12]
  cell viability (log2): 0.119

## CS(=O)(=O)c1ccc(C(=O)Nc2ccc(Cl)c(-c3ccccn3)c2)c(Cl)c1
[1]
  cell viability (log2): 0.0228
[2]
  cell viability (log2): 0.046
[7]
  cell viability (log2): 0.0359
[8]
  cell viability (log2): 0.0158
[9]
  cell viability (log2): 0.0316
[10]
  cell viability (log2): 0.0515
[15]
  cell viability (log2): 0.0335
[16]
  cell viability (log2): 0.0126
[17]
  cell viability (log2): 0.0254
[18]
  cell viability (log2): 0.0522
[19]
  cell viability (log2): 0.025
[20]
  cell viability (log2): 0.0484

## CS(=O)(=O)c1ccc2nc(NC(=O)c3cccc(Cl)c3)sc2c1
[3]
  cell viability (log2): -0.0938 (active)
[4]
  cell viability (log2): 0.0657
[11]
  cell viability (log2): 0.0503
[12]
  cell viability (log2): 0.0275

## COC(=O)C[C@H]1C(C)(C)C(=O)[C@@H]2C[C@@]3(O)C4=CC(=O)O[C@@H](c5ccoc5)[C@]4(C)CCC3[C@@]1(C)C2=O (some centres undefined)
[3]
  cell viability (log2): 0.0813
[4]
  cell viability (log2): 0.00839
[11]
  cell viability (log2): 0.172
[12]
  cell viability (log2): 0.118

## COc1ccccc1C1NC(=S)NC(C)=C1C(=O)Nc1ccccc1Cl (centres undefined)
[3]
  cell viability (log2): 0.153
[4]
  cell viability (log2): 0.0944
[11]
  cell viability (log2): 0.107
[12]
  cell viability (log2): 0.0425

## Cc1cc(=O)c2c(O)cc(O)c(C)c2o1
[3]
  cell viability (log2): 0.111
[4]
  cell viability (log2): 0.0695
[11]
  cell viability (log2): 0.0905
[12]
  cell viability (log2): 0.0937
